Laboratory results reported in PubChem BioAssay AID686970 (National Center for Advancing Translational Sciences (NCATS), 2013).
Out of some 360,000 compounds screened, about 6,000 (1.7%) were called active. Inconclusive results (about 8%) are left out. Calls follow the shape of the dose curve; as a rule, active = well fitted cell-killing curve with a large enough effect; inconclusive = small, poorly fitted or top-dose-only effect, or effect the other way; inactive = flat fitted curve, though single readings scatter. The full list was thinned out, with actives kept by preference.

assay: qHTS for induction of synthetic lethality in tumor cells producing 2HG: qHTS for the HT-1080-NT fibrosarcoma cell line; conditions: HT-1080-NT fibrosarcoma viability, CellTiter-Glo ATP luminescence, 48 h; series mostly up to 46.1 µM; activity, negative = less viability: at the top concentration; also: nearly all actives have a fitted effect of over 55% in size
Text: Unbiased genomic sequencing for 22 glioma genomes found recurrent mutation of IDH1 on chromosome 2q33, a gene encoding the cytosolic isoform of IDH1 associated with the tricarboxylic acid cycle (TCA) that catalyzes the oxidative decarboxylation of isocitrate, yielding alpha-ketoglutarate and CO2 via NADP+ to NADPH conversion. Subsequent studies confirmed the recurrent IDH mutations in up to 70% of secondary gliomas and in 10% of AML cases. In addition, the somatic mutation of cancer-associated IDH1 is a point mutation resulting in various amino-acid substituents at Arginine132 (IDH1 R132), a key residue found in the enzyme's active site that when mutated, results in the loss-of-function in metabolizing isocitrate but confers a gain-of-function to produce the oncometabolite 2-hydroxyglutarate (2HG). This in effect defines IDH1 as an oncogene and provides an extraordinary opportunity to discover chemical probes against mutant IDH1 that may translate into much needed new therapies for glioma and AML patients.
This assay aims to perform a synthetic lethal screen for chemical probes specific for 2HG-producing tumor cells using matched paired cell lines (1) HT-1080-NT fibrosarcoma cell line that overproduces 2HG and (2) HT-1080-IDH1KD cell line which has IDH1 expression knocked-down. Desirable compounds are toxic to the NT fibrosarcoma cells but not to the IDH1KD cell line. The data in this AID corresponds to the results of the qHTS against the HT-1080-NT fibrosarcoma cell line.
[1] Dang L, Jin S, Su SM. IDH mutations in glioma and acute myeloid leukemia. Trends of Mol Med. 2010; 16(9): 387-97.
[2] Dang L et al. Cancer-associated IDH1 mutations produce 2-hydroxyglutarate. Nature. 2010; 465(7300):966.
NIH Molecular Libraries Probe Production Centers Network [MLPCN]
NIH Chemical Genomics Center [NCGC]
Assay Submitter (PI): Lenny Dang Ph.D., Agios Pharmaceuticals
Suspensions of trypsinized HT-1080-NT cells were dispensed into white, tissue culture-treated, solid 1536-well plates at 5uL/well (750 cells/well final concentration) in RPMI medium supplemented with 5% FBS. Plates were incubated at 37 degrees C for 2 hours, after which 23 nL of compounds or DMSO were delivered to each well using a pin tool. Plates were then incubated at 37 degrees C for an additional 48 hours. CellTiter-Glo viability reagent (Promega) was dispensed into wells (2.5uL/well) and incubated at room temperature for 10 minutes. The plates were measured on a PerkinElmer ViewLux plate reader for luminescent signal (clear filter, 1 sec exp). DMSO-treated control wells and media-only (no cells) control wells were used to normalize %Activity of identified toxic compounds; DMSO-treated wells corresponded to 0%Activity (100% viability), while media-only controls were used to normalize 100%Activity (0% viability).
Concentration-response curves were fitted to the signals arising from the resulting luminescence. The concentration-effect curves were then classified based on curve quality (r2), response magnitude and degree of measured activity, and compounds were subsequently categorized based on their curve class.
Potency is read from the fitted curve at half-maximal effect.

Structure (SMILES)	activity, negative = less viability	Potency
CC(C)C[C@@H]1COc2cc(N3CCC[C@@H]3CO)ccc2S(=O)(=O)N1	5.13% (inactive)	
O=C(COC(=O)CCc1c[nH]c(=O)[nH]1)Nc1ccccc1Cl	16.6% (inactive)	
COc1ccccc1NC(=O)C1=C(C)Nc2nc3ccccc3n2C1c1cccs1 (centres undefined)		7.31 µM (active)
COc1ccc(C2OC(CCc3ccccc3)Cc3[nH]c(=S)[nH]c(=O)c32)cc1 (centres undefined)	-12.7% (inactive)	
O=C(Nc1nnc(C2CC2)s1)c1ccccn1		7.08 µM (active)
CCCCC(=O)NC(c1ccc(OC)c(OC)c1)c1ccc2cccnc2c1O (centres undefined)		14.6 µM (active)
CC[C@@H]1CC2=C(C(=O)OC(C)(C)O2)[C@@H](CC)O1	20.4% (inactive)	
COC(=O)c1ccc2nc(-c3cccc(Br)c3)c(Cc3ccccc3C(F)(F)F)n2c1	18.3% (inactive)	
O=C1NC[C@@H](CCCCN2CCN(CCc3ccc(O)cc3)C(=O)C2=O)N(CC2CCCCC2)C1=O	2.04% (inactive)	
CCCCCCCN=C(C)c1ccccc1O	19.4% (inactive)	
COc1ccccc1CCNS(=O)(=O)c1cn(C)nc1C	10.6% (inactive)	
CCOC(=O)[C@]12CCC=C1N(Cc1ccco1)C(=O)[C@H](CC(=O)N1CCSCC1)C2	-2.08% (inactive)	
CC(C)(C)OC(=O)N1CCN(C(=O)c2[nH]c(C(F)(F)F)nc2-c2ccccc2)CC1	9.95% (inactive)	
CCOC1=C2[C@@H](CN(S(=O)(=O)c3ccc(C)cc3)[C@H]2c2ccccc2F)[C@H]2C(=O)N(Cc3ccccc3)C(=O)[C@H]2C1	-0.579% (inactive)	
COc1cc(F)ccc1-c1cc(C(=O)NCC2CCCCC2)[nH]n1	28.9% (inactive)	
CNC(=O)C[C@H]1C(=O)N(Cc2ccccc2)C[C@@H]1CSC	12% (inactive)	
COc1ccc(Cc2nnc(NC(=O)Cc3cccs3)s2)cc1	-7.23% (inactive)	
O=C(Nc1ccc2c(c1)OCCO2)C(C1CC1)N1CCC(Cc2ccccc2)CC1 (centres undefined)	-1.64% (inactive)	
COc1ccc(-c2nc3cnccn3c2NC2CCCCC2)cc1-c1cccc(Cl)c1		18.4 µM (active)
CCCC(=O)Nc1nc2ccc(NC(=O)c3c(F)c(F)c(OC)c(F)c3F)cc2s1		1.03 µM (active)
CC(NC(=S)Nc1ccccc1)C1COc2ccccc2O1 (centres undefined)	-2.44% (inactive)	
CCC(C)CN1C(=O)CN(S(C)(=O)=O)CC1(C)C(=O)Nc1ccc2c(c1)OCCO2 (centres undefined)	-1.35% (inactive)	
COc1ccc(C(=O)C2CCCN(Cc3cccn3-c3ccccn3)C2)c(C)c1 (centres undefined)		8.2 µM (active)
Cc1cc(=O)oc2cc(OCC3CC(c4ccccc4Cl)=NO3)ccc12 (centres undefined)		0.708 µM (active)
COc1cccc(-c2cc3nc(NCc4ccccc4OC)n(C)c(=O)c3s2)c1	2.39% (inactive)	

Structure (SMILES)	activity, negative = less viability	Potency
CCCc1c(C)nc2scc(-c3ccc(Cl)cc3)n2c1=O	-1.68% (inactive)	
Cc1ccc(NC(=S)N(CCN2CCCCC2)Cc2ccco2)cc1C	-4.57% (inactive)	
Cc1ccc(CCC(=O)Nc2ncc(Cc3cc(Cl)ccc3Cl)s2)o1		1.16 µM (active)
COc1ccc(CC(N)c2csc(NC(=O)NC(c3ccccc3)c3ccccc3)n2)cc1 (centres undefined)		23.1 µM (active)
CCOc1ccccc1NC(=O)Cn1ncc2ccc([N+](=O)[O-])cc21	-2.56% (inactive)	
CCOC(=O)N1CCN(S(=O)(=O)c2ccc(Br)cc2)CC1	10.4% (inactive)	
CC(=O)c1ccc(OCC(=O)N(C)C2CCS(=O)(=O)C2)cc1 (centres undefined)	14.7% (inactive)	
CC1(Oc2ccc(Cl)cc2)CCN(Cc2csc3ccccc23)C1 (centres undefined)	10.5% (inactive)	
CS(=O)(=O)Nc1ccc(C2=NN(S(C)(=O)=O)C(c3cccs3)C2)cc1 (centres undefined)	3.27% (inactive)	
CN(NS(=O)(=O)c1cccs1)c1ncc(C(F)(F)F)cc1Cl	6.3% (inactive)	
COc1ccccc1CNc1nc(Nc2ccccc2Cl)c2sccc2n1	-7.83% (inactive)	
O=C(COC(=O)c1cncc(Br)c1)Nc1ccc(S(=O)(=O)N2CCOCC2)cc1	-2.37% (inactive)	
Fc1cccc(Cc2c(-c3ccc(Cl)cc3)nc3ccc(Cl)cn23)c1	-1.75% (inactive)	
COc1ccccc1-n1c(SCC(=O)Nc2cccc(C(=O)O)c2)nnc1-c1ccccc1O	12.6% (inactive)	
CCC(C)CN1C(=O)CSCC1(C)C(=O)NCc1ccccc1 (centres undefined)	-3.54% (inactive)	
O=C(NCCc1ccccc1)C1CCN(S(=O)(=O)c2ccc(Br)s2)CC1	0.419% (inactive)	
CC(=O)c1cccc(-c2cnc3c(NC=O)cc(-c4cccc(C(=O)N(C)C)c4)cn23)c1	-31.5% (inactive)	
COc1ccc(CN2C[C@H]3CON(C)[C@H]3C[C@H]2c2ccc(-c3cccc(F)c3)cc2)cc1	-27.7% (inactive)	
O=C(Nc1ccccc1F)c1ccc(S(=O)(=O)N2CCCCCC2)cc1	-4.83% [at 9.24 µM] (inactive)	
Cc1c(C(=O)NCc2ccc(C#N)cc2)sc(=O)n1Cc1ccc(C(=O)N(C)C)cc1	5.36% (inactive)	
COCCCN1C(=O)C(CC(=O)NCc2cccs2)CC(C(=O)N2CCOCC2)=C1C (centres undefined)	13.1% (inactive)	
COc1ccccc1-n1c(SCC(=O)Nc2ccc(Cl)cc2)nc(O)c(Cc2ccccc2)c1=O	-8.27% (inactive)	
CN(NC(=O)c1ccccc1F)c1nc(C(F)(F)F)nc2ccccc12		0.291 µM (active)
COc1ccc(-c2cc(NC=O)c3ncc(-c4cccc(C(=O)N(C)C)c4)n3c2)c(OC)c1	-20.5% (inactive)	
